The text below walks through data of PubChem BioAssay (Tox21).

Assay [1] is described as follows: qHTS assay to identify small molecule agonists of the RXR signaling pathway - cell viability counter screen (AID 1159529).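 Note: HEK 293T cells carrying an RXR-alpha UAS beta-lactamase reporter; series mostly up to about 77 µM; nearly all actives have a fitted effect of over 50% in size.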 The method in brief:
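In this parallel viability measure, GeneBLAzer RXR-alpha HEK 293T cells (2% charcoal-stripped FBS) were given a 5 hr preincubation, treated with compounds 16 hr at 37 C, and read by CellTiter-Glo luminescence.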
In general terms: Quantitative high-throughput screening tests each substance at several concentrations.

Assay [2] is described as follows: qHTS assay to identify small molecule antagonists of the retinoid acid receptor (RAR) signaling pathway - cell viability counter screen (AID 1159551). Note: nearly all actives have a fitted effect of over 35% in size. The method in brief:
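C3RL4 RARE-luciferase cells, 1,000/well, incubated overnight, then dosed with compound plus 1 uM retinol (final). After 6 hr at 37 C, viability read by CellTiter-Glo ATP luminescence following 30 min at room temperature.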

Assay [3] is described as follows: qHTS assay to identify small molecule antagonists of the retinoic acid receptor (RAR) signaling pathway (AID 1159552; note: nearly all actives have a fitted effect of over 50% in size). The gist of the method: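 C3RL4 RARE-luc cells, overnight plating; retinol 1 uM final added right after compound; 6 hr 37 C; luciferase read at 30 min RT.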
Assay [4] can be described thus: qHTS assay to identify small molecule agonists of the retinoic acid receptor (RAR) signaling pathway (AID 1159553). The method in brief:
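C3RL4 RARE-luciferase cells were seeded at 1,000/well and grown overnight at 37 C, then exposed to compounds for 6 hr at 37 C, 5% CO2. Luciferase reagent was added and luminescence was read after 30 min at room temperature.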

A short description of assay [5]: qHTS assay to identify small molecule antagonists of the estrogen related receptor (ERR) signaling pathway from Tox21 library - cell viability counter screen (AID 1224834). Note: nearly all actives have a fitted effect of over 30% in size. Note: potency is the fitted concentration of half-maximal effect. The gist of the method: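 ERR reporter cells, 2,000 per well, rested 6 h, then exposed to compound in DMSO for 17.5 hours at 37 C. Viability read as fluorescence after 30 min with CellTiter-Fluor.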

The target in assay [6] is Luciferin 4-monooxygenase (Photinus pyralis) (UniProt P08659). The assay is described as follows: qHTS assay to identify small molecule inhibitors of firefly luciferase (AID 1224835). Note: series mostly up to about 120 µM; nearly all actives have a fitted effect of over 25% in size. The method in brief:
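Biochemical qHTS: compounds run as interplate titrations against purified firefly enzyme, with D-luciferin and ATP each at its KM concentration. Light output recorded by CCD imaging.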

Assay [7] is described as follows: qHTS assay to identify small molecule agonists of the constitutive androstane receptor (CAR) signaling pathway - cell viability counter screen (AID 1224836). Note: series mostly up to about 92 µM; nearly all actives have a fitted effect of over 45% in size. The method in brief: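 Using CellTiter-Fluor, viability of HepG2 cells harbouring hCAR and CYP2B6-2.2kb was measured following 23 h incubation with a 15-concentration compound series plus PK11195 (0.75 uM final).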

A short description of assay [8]: qHTS assay to identify small molecule antagonists of the constitutive androstane receptor (CAR) signaling pathway - cell viability counter screen (AID 1224837). Note: series mostly up to about 92 µM; nearly all actives have a fitted effect of over 45% in size. The method in brief:
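HepG2 cells stably carrying hCAR and CYP2B6-2.2kb reporter, stimulated with 50 nM CITCO and compounds at 15 concentrations for 23 h at 37 C. Viability measured by CellTiter-Fluor fluorescence.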

Assay [9] deals with Nuclear receptor subfamily 1 group I member 3 (Homo sapiens) (UniProt Q14994). Put plainly: qHTS assay to identify small molecule antagonists of the constitutive androstane receptor (CAR) signaling pathway (AID 1224838). Note: nearly all actives have a fitted effect of over 40% in size. The gist of the method: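 HepG2 cells stably carrying hCAR and a CYP2B6-2.2kb luciferase reporter, seeded 4 hrs before compound (15 concentrations). Stimulated with 50 nM CITCO for 24 hr at 37 C. ONE-Glo luminescence read after 30 min at room temperature.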
Chain of Nuclear receptor subfamily 1 group I member 3 (Homo sapiens) (Q14994 whole entry, looked up): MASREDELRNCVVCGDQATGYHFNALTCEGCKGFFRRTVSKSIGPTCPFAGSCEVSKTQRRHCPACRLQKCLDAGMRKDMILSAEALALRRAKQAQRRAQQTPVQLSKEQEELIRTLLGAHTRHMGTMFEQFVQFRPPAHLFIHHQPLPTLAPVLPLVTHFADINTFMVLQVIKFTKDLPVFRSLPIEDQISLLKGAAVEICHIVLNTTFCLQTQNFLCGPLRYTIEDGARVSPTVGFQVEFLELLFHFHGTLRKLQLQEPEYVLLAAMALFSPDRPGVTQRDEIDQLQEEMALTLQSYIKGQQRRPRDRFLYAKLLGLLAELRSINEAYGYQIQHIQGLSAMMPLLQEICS

Assay [10] in a line: qHTS assay to identify small molecule antagonists of the estrogen related receptor signaling pathway with the pleiotropic PPARgamma coactivator (PGC) from Tox21 10K library - cell viability counter screen (AID 1224840; active = well fitted cell-killing curve with a large enough effect in the repeat runs, not every such curve was filed as active; note: nearly all actives have a fitted effect of over 40% in size). The method in brief:
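PGC/ERR cells (2,000/well) plated 6 h, then compound-treated for 17.5 h at 37 C. Viability measured by CellTiter-Fluor fluorescence after 30 min at 37 C, multiplexed with the pathway assay.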

A short description of assay [11]: qHTS assay to identify small molecule antagonists of the estrogen related receptor signaling pathway with the pleiotropic PPARgamma coactivator (PGC) from Tox21 10K library (AID 1224841; call rule not given here; note: series mostly up to about 92 µM; actives are mostly falling curves and most rising ones were filed inactive; nearly all actives have a fitted effect of over 50% in size). The gist of the method: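 PGC/ERR cell line, 2,000 cells/well, pre-incubated 6 hours at 37 C, then exposed to compounds for 18 hours at 37 C; luciferase read with One-Glo luminescence after 30 min at room temperature.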

A short description of assay [12]: qHTS assay to identify small molecule agonists of the estrogen related receptor signaling pathway with the pleiotropic PPARgamma coactivator (PGC) from Tox21 10K library (AID 1224842). Note: nearly all actives have a fitted effect of over 15% in size. The method in brief: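 PGC/ERR reporter cell line, 2,000 cells per well, incubated 6 h at 37 C before 23 nL compound in DMSO was added. After 18 h at 37 C, One-Glo luminescence read following 30 min at room temperature.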

Assay [13] addresses Thyrotropin receptor (Homo sapiens) (UniProt P16473). The assay is described as follows: qHTS assay to identify small molecule agonists of the thyroid stimulating hormone receptor (TSHR) signaling pathway (AID 1224843; calls by dose curve; note: nearly all actives have a fitted effect of over 45% in size). The gist of the method:
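TSHR-HEK293 cells in agonist mode, 30 min room-temperature step, then cAMP measured by competitive HTRF (cAMP-d2 with anti-cAMP cryptate) after 1 h at room temperature. Tested at 15 concentrations in triplicate.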

The target of assay [14] is Nuclear receptor subfamily 1 group I member 3 (Homo sapiens) (UniProt Q14994). Put plainly: qHTS assay to identify small molecule agonists of the constitutive androstane receptor (CAR) signaling pathway (AID 1224839). For activation: series mostly up to about 92 µM. Note: nearly all actives have a fitted effect of over 15% in size. Note: potency is the fitted concentration of half-maximal effect. The gist of the method: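 Double-stable HepG2 cells (hCAR, CYP2B6-2.2kb) seeded 4 h before compound addition. Exposure 24 h with 0.75 uM PK11195 final. Luciferase detected by ONE-Glo.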

Records with an inconclusive call do not appear. Unmarked numbers belong to inactive results. Activity calls are given as the source filed them. Unless noted, calls come from the whole dose curve; as a rule, active = well fitted curve in the direction sought with a large enough effect in the repeat runs; inconclusive = weak or mixed curves; inactive = no such curve, though single readings can be large; an effect the other way counts as inactive or inconclusive.
% is set by controls: 0 for no effect and ±100 for the full control effect.

Chain of Luciferin 4-monooxygenase (Photinus pyralis) (P08659 whole entry, looked up): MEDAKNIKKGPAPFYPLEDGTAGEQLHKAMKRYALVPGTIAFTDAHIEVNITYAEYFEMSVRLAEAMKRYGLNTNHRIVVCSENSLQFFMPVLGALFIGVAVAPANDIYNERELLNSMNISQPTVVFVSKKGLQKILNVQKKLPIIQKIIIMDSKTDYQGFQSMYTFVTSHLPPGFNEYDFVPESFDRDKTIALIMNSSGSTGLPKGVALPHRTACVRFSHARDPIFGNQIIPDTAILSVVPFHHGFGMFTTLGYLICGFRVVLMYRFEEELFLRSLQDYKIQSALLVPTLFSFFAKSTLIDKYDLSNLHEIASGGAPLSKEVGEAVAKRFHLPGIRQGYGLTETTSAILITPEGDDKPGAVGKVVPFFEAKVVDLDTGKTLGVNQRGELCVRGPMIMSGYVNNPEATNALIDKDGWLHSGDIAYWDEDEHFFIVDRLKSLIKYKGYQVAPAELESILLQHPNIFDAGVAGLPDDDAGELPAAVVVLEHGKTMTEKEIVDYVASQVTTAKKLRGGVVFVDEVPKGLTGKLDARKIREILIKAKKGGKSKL
Chain of Thyrotropin receptor (Homo sapiens) (P16473 whole entry, looked up): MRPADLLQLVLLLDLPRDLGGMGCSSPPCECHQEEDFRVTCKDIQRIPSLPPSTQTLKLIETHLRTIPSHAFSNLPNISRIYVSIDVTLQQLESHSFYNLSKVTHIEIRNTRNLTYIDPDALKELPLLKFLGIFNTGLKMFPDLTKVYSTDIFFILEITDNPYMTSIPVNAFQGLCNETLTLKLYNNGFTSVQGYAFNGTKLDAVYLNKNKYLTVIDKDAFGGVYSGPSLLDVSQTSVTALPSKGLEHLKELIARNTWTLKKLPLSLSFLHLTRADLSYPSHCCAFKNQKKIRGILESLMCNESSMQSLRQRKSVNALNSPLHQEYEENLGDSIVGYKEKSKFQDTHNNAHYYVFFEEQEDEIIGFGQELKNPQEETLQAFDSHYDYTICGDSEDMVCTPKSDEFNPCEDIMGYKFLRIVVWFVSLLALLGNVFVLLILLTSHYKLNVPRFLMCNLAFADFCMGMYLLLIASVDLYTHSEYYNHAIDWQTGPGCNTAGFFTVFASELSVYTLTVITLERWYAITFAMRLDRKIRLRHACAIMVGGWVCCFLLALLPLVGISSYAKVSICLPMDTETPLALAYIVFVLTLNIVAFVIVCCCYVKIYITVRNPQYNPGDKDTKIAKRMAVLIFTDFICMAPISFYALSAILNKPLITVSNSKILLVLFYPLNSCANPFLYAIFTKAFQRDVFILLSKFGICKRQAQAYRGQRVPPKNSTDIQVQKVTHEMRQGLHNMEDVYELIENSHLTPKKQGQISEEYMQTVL

Regarding `Cc1ncc(CO)c(C=O)c1O`, the Potency result in [1], in [2], in [3], in [4], in [5] and in [6] was “inactive” throughout. The Potency entry in assay [7], in assay [8], in [9], in assay [10], in [11] and in assay [12] was “inactive” throughout. The Potency result in assay [13] is “inactive”.

As for `CCCCCCCCCCCC(=O)OC[C@@H](O)[C@H]1OC[C@H](OCCO)[C@H]1OCCO`, the Potency result in [1], in assay [2], in assay [3], in assay [4], in [5] and in assay [6] was “inactive” throughout. In addition, the Potency entry in assay [7], in assay [8], in assay [9], in assay [14], in [10] and in assay [13] was “inactive” throughout.

With `NCc1ccccc1Sc1ccccc1CO`, the Potency entry in assay [1], in assay [2], in assay [3], in assay [4], in assay [5] and in assay [6] was “inactive” each time. Further, the Potency result in assay [7], in assay [8], in assay [9], in assay [10] and in assay [13] was “inactive” throughout.

In the case of `COc1ccc(C)cc1[N+](=O)[O-]`, the Potency entry in assay [1], in assay [2], in [3], in assay [4], in assay [5] and in assay [6] was “inactive” each time. For the same compound, the Potency entry in assay [7], in assay [8], in assay [9], in [14], in assay [10] and in assay [12] was “inactive” in each case.

Turning to `CCCCOC(=O)CCCCCCCC(=O)OCCCC`, the Potency result in assay [1], in [2], in assay [3], in [4], in assay [5] and in [6] was “inactive” each time. Besides, the Potency result in assay [7], in assay [8], in assay [9], in [14], in assay [10] and in assay [11] was “inactive” each time. Besides, the Potency entry in [12] and in [13] was “inactive” in each case.

In the case of `O=C1CCC(=O)O1`, the Potency entry in assay [1], in assay [2], in assay [3], in assay [4], in assay [5] and in [6] was “inactive” in each case. Besides, the Potency entry in assay [7], in assay [8], in [9], in assay [10], in assay [11] and in assay [12] was “inactive” throughout.

As for `CCOC(=O)Cc1cccc2ccccc12`, the Potency entry in assay [1], in assay [2], in [3], in [4], in [5] and in assay [6] was “inactive” each time. Moreover, the Potency entry in [7], in assay [8], in assay [9], in assay [10] and in assay [12] was “inactive” throughout. In addition, the Potency in assay [14] was 30.6 µM (active).

Turning to `C=C(C)C(=O)OCCOCC`, the Potency result in assay [1], in [2], in assay [3], in [4], in assay [5] and in [6] was “inactive” each time. Further, the Potency entry in assay [7], in assay [8], in [9] and in [10] was “inactive” throughout.

Regarding `C#Cc1cccc(Nc2ncnc3cc(OCCOC)c(OCCOC)cc23)c1`, the Potency result in assay [1], in [2], in assay [3], in [4], in assay [6] and in assay [7] was “inactive” each time. The Potency result in assay [8], in [9], in [10] and in assay [12] was “inactive” each time. The Potency in assay [5] is 8.41 µM (active); in assay [14], 7.5 µM (active).

Consider `C[C@@H]1C[C@H]2[C@@H]3CCC4=CC(=O)C=C[C@]4(C)[C@@]3(F)[C@@H](O)C[C@]2(C)[C@@]1(O)C(=O)COC(=O)c1ccncc1`, for which the Potency entry in assay [1], in [2], in assay [3], in assay [4], in assay [5] and in [6] was “inactive” each time. Besides, the Potency result in assay [7], in [8], in assay [9], in [10] and in assay [13] was “inactive” in each case.

On to `COCCCN1CCC(NC(=O)c2cc(Cl)c(N)c3c2OCC3)CC1`, for which the Potency result in [1], in assay [2], in [3], in assay [4], in assay [5] and in assay [6] was “inactive” in each case. Also, the Potency result in assay [7], in [8], in assay [9], in assay [14], in assay [10] and in assay [11] was “inactive” in each case. Also, the Potency result in assay [12] is “inactive”.

For `O=C(O)c1ccc(S(=O)(=O)O)cc1C(=O)O`, the Potency entry in [1], in assay [2], in [3], in assay [4], in assay [5] and in assay [6] was “inactive” in each case. Besides, the Potency result in assay [7], in [8], in assay [9], in [10] and in [12] was “inactive” each time.

On to `COc1cc2nc(Cl)nc(N)c2cc1OC`, for which the Potency result in assay [1], in assay [2], in assay [3], in assay [4], in [5] and in assay [6] was “inactive” each time. Moreover, the Potency entry in assay [7], in [8], in assay [9], in [14] and in [10] was “inactive” in each case.

Take `CC1CCC(=O)C1=O` (stereo not given): the Potency result in assay [1], in [2], in assay [3], in [4], in assay [5] and in assay [6] was “inactive” throughout. The Potency entry in [7], in assay [8], in assay [9], in [14], in assay [10] and in assay [13] was “inactive” in each case.

Regarding `c1ccc(CNCCNCc2ccccc2)cc1`, the Potency entry in [1], in assay [2], in [3], in [4], in assay [5] and in assay [6] was “inactive” in each case. In addition, the Potency result in [7], in assay [8], in [9], in [10] and in assay [13] was “inactive” in each case.

As to `Nc1ccc([N+](=O)[O-])c(C(F)(F)F)c1`, the Potency result in assay [1], in assay [2], in assay [3], in assay [4], in assay [5] and in assay [6] was “inactive” in each case. Further, the Potency result in assay [7], in assay [8], in assay [9], in [14], in assay [10] and in assay [11] was “inactive” in each case. In addition, the Potency result in assay [12] and in [13] was “inactive” in each case.

For the compound `C=CCOc1ccccc1OCC(O)CNC(C)C` (stereo not given), the Potency result in assay [1], in [2], in [3], in assay [4], in assay [5] and in [6] was “inactive” in each case. The Potency entry in [7], in assay [8], in assay [9], in [14], in [10] and in assay [11] was “inactive” throughout. In assay [12], the Potency result is “inactive”.

For `C/C(=C(\CCOP(=O)(O)O)SC(=O)c1ccccc1)N(C=O)Cc1cnc(C)nc1N`, the activity change, negative = cytotoxicity in assay [1] is -1.63% [at 6.97 µM]; in assay [2], 2.57% [at 8.39 µM]; in assay [8], 5.24% [at 8.39 µM]. The activity, negative = inhibition in assay [3] is 10.1% [at 8.39 µM]; in assay [9] it was -18% [at 8.39 µM]. Further, the activation was 0.351% [at 8.36 µM] in assay [4] and -3.96% [at 8.39 µM] in assay [13]. Moreover, the viability change, negative = cytotoxic is 0.62% [at 8.39 µM] in assay [5], -1.07% [at 8.39 µM] in assay [7] and -2.4% [at 8.39 µM] in assay [10]. Besides, the activity change, negative = inhibition in assay [6] is 0.277% [at 10.5 µM].
